Measurements taken from the supplement of paper PMC8253809.

Assays:
Test in all cases: growth inhibition (% activity, log2 RLU normalised to DMSO / staurosporine); higher = more growth inhibition
Details in all cases: 33 µM
[1] = tested on: DIPGX29 (H3.3 K27M diffuse intrinsic pontine glioma line)
Summary of the method: (§1)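 The growth-inhibition value is the median over replicates. pHGG cell lines and H9-derived neural stem cells on Geltrex-coated 384-well plates received approved drugs by pin tool at a single final concentration of about 33 μM, in triplicate, for 7 days at 37 °C, 5% CO2. CellTiter-Glo luminescence was log2-transformed and normalised per plate to % activity between solvent and positive control wells.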

[2] = tested on: DIPGX37 (H3.3 K27M diffuse intrinsic pontine glioma line)
Summary of the method: as §1

[3] = tested on: DIPGX7 (H3.3 K27M diffuse intrinsic pontine glioma line)
Summary of the method: as §1

[4] = tested on: DIPGX9 (diffuse intrinsic pontine glioma line)
Summary of the method: as §1

[5] = tested on: HGGX39 (paediatric high-grade glioma line)
Summary of the method: as §1

[6] = tested on: HGGX6 (H3.3 G34R paediatric high-grade glioma line)
Summary of the method: as §1

[7] = tested on: HNSC
Summary of the method: as §1

[8] = tested on: SUDIPGIV (diffuse intrinsic pontine glioma line)
Summary of the method: as §1

[9] = tested on: SUDIPGVI (diffuse intrinsic pontine glioma line)
Summary of the method: as §1

[10] = tested on: SUDIPGXIII (diffuse intrinsic pontine glioma line)
Summary of the method: as §1

Structure (SMILES)	growth inhibition [1] [%]	growth inhibition [2] [%]	growth inhibition [3] [%]	growth inhibition [4] [%]	growth inhibition [5] [%]	growth inhibition [6] [%]	growth inhibition [7] [%]	growth inhibition [8] [%]	growth inhibition [9] [%]	growth inhibition [10] [%]
O=C(O)c1cn(-c2ccc(F)cc2)c2cc(N3CCNCC3)c(F)cc2c1=O	1.77	0.654	2.46	2.37	4.02	3.31	1.3	4.25	3.85	0.944
Cc1ccnc2c1NC(=O)c1cccnc1N2C1CC1	0.291	2.43	0.516	-1.16	0.921	-1.94	2	1.95	0.484	0.637
CCC(C)C1OC2(CCC1C)CC1CC(CC=C(C)C(OC3CC(OC)C(OC4CC(OC)C(O)C(C)O4)C(C)O3)C(C)C=CC=C3COC4C(O)C(C)=CC(C(=O)O1)C34O)O2 (stereo not given)	3.13	0.396	1.82	2.33	3.17	15.6	27.4	0.217	3.51	47.6
C=CCc1cc(OC)c(O)c(C(=O)NCCO)c1	-2.1	0.086	-1.32	0.81	-1.9	-0.129	-0.87	-1.83	0.104	-0.0438
O=C([O-])c1ccccc1O.[Na+]	1.02	2.5	2.56	1.21	1.15	-1.22	28.2	1.6	-4.02	0.791
O=c1cc[nH]c(=O)[nH]1	0.309	2.71	0.41	1.11	0.158	0.91	-1.21	0.441	1.23	-16.8
COc1cnc(NS(=O)(=O)c2ccc(N)cc2)nc1	-0.629	0.775	-0.856	0.181	-0.248	0.442	0.00282	-1.59	0.403	1.01
COc1c2occc2cc2ccc(=O)oc12	-0.546	-5.42	-1.53	-1.09	-2.13	-2.24	0.777	-2.41	-9.54	-0.581
C[C@@H](c1ncncc1F)[C@](O)(Cn1cncn1)c1ccc(F)cc1F	0.619	-0.0255	0.392	0.104	0.756	-0.00667	1.22	-1.27	-1.71	-0.404
C[C@@H]1O[C@@H]1P(=O)(O)O	-0.0235	-0.548	-0.0992	1.37	2.18	1.12	0.39	-0.299	0.0548	1.68
O=C(N[C@H](CO)[C@H](O)c1ccc([N+](=O)[O-])cc1)C(Cl)Cl	-0.766	2.12	-0.167	-0.0638	1.67	-1.13	3.64	-0.734	0.976	-0.883
O=C(O)[C@H](CC(=O)N1C[C@H]2CCCC[C@H]2C1)Cc1ccccc1	0.852	-5.28	0.289	1.86	1.09	0.619	1.48	1.74	1.16	-1.34
CCCc1cc(=O)[nH]c(=S)[nH]1	-0.542	1.03	-0.794	1.7	-0.649	-0.265	-0.282	-1.58	0.156	1.61
O=C(Nc1ccccc1)OCC(CN1CCCCC1)OC(=O)Nc1ccccc1 (stereo not given)	-1.04	-3.49	-0.617	-1.45	-2.3	-1.35	9.66	-3.64	-7.72	1.16
CCCNC(C)C(=O)Nc1ccccc1C (stereo not given)	-1.66	0.68	-1.19	-0.603	0.299	-0.0141	-2.37	-1.79	-0.942	-0.434
N#C[C@@H]1CCCN1C(=O)CNC12CC3CC(CC(O)(C3)C1)C2	-0.11	-0.458	-0.508	-1	0.579	-2.32	14.2	0.0993	-3.27	-3.49
Nc1nc2n[nH]nc2c(=O)[nH]1	14.5	13.2	14.4	22.6	17.5	13.7	56.2	32.2	1.16	1.25
NC(=O)C(c1ccccc1)(c1ccccc1)[C@@H]1CCN(CCc2ccc3c(c2)CCO3)C1	2.96	2.86	0.954	1.04	4.33	2.82	1.33	0.535	2.52	0.646
CCC[C@@H]1C[C@@H](C(=O)N[C@@H]([C@H]2O[C@H](SC)[C@H](O)[C@@H](O)[C@H]2O)[C@@H](C)O)N(C)C1	-2.47	0.84	-0.347	0.338	-0.628	-0.292	0.119	0.1	-1.6	0.849
Nc1nc(F)nc2c1ncn2[C@@H]1O[C@H](COP(=O)(O)O)[C@@H](O)[C@@H]1O	16.9	1.7	11.8	31.4	8.94	-0.81	23.2	9.24	-2.06	1.2
N[C@@H](CSCCCO)C(=O)O	-3.76	-2.47	0.0116	-2.7	-4.4	-5.11	22.1	-4.19	-9.19	-0.641

Structure (SMILES)	growth inhibition [1] [%]	growth inhibition [2] [%]	growth inhibition [3] [%]	growth inhibition [4] [%]	growth inhibition [5] [%]	growth inhibition [6] [%]	growth inhibition [7] [%]	growth inhibition [8] [%]	growth inhibition [9] [%]	growth inhibition [10] [%]
C/C(O)=C(\C#N)C(=O)Nc1ccc(C(F)(F)F)cc1	3.56	5.04	3.25	5.83	5.87	5.21	2.85	9.89	4.21	-15.3
CCC(=O)O[C@]1(C(=O)SCF)[C@H](C)C[C@H]2[C@@H]3C[C@H](F)C4=CC(=O)C=C[C@]4(C)[C@@]3(F)[C@@H](O)C[C@@]21C	0.571	2.49	-1.29	2.53	0.688	-0.734	2.55	-3.9	-0.462	1.22
CN(C)C(=N)NC(=N)N	-1.21	-7.32	-1.41	-1.73	-3.04	-0.131	-0.258	-2.86	-9.44	-1.47
CC[C@H](C)C[C@H](C)CCCCCCCCC(=O)N[C@H]1C[C@@H](O)[C@@H](NCCN)NC(=O)[C@@H]2[C@@H](O)CCN2C(=O)[C@H]([C@H](O)CCN)NC(=O)[C@H]([C@H](O)[C@@H](O)c2ccc(O)cc2)NC(=O)[C@@H]2C[C@@H](O)CN2C(=O)[C@H]([C@@H](C)O)NC1=O	-0.204	-0.0661	3.78	1.06	2.93	-1.44	7.21	-1.11	-4.4	0.336
CCCN(CCC)CCc1cccc2c1CC(=O)N2	-1.21	-2.23	1.15	0.189	2.83	-2.51	0.584	0.852	2.13	-0.826
COC(=O)N[C@H](C(=O)N[C@@H](Cc1ccccc1)[C@@H](O)CN(Cc1ccc(-c2ccccn2)cc1)NC(=O)[C@@H](NC(=O)OC)C(C)(C)C)C(C)(C)C	-2.79	-2.21	1.19	-1.97	-2.26	-3.15	-5.7	-0.315	-14.4	0.413
C=C1/C(=C\C=C2/CCC[C@]3(C)[C@@H]([C@H](C)CCCC(C)C)CC[C@@H]23)C[C@@H](O)C[C@@H]1O	-0.46	2.45	4.43	1.86	3.21	3.92	1.06	0.347	1.52	0.72
Cc1ncc([N+](=O)[O-])n1CCO	-0.678	-1.76	-1.15	0.881	1.6	-4.16	22.3	0.605	0.0318	-3.67
C[C@H]1[C@H](NC(=O)/C(=N\OC(C)(C)C(=O)O)c2csc(N)n2)C(=O)N1S(=O)(=O)O	1.82	1.51	2.55	1.75	2.62	1.95	1.91	1.35	3.09	1.38
N=c1nc(N2CCCCC2)cc(N)n1O	0.473	-0.191	0.732	-0.0641	-0.0574	-3.42	1.05	-0.657	1.35	-1.69
COc1cc(C(=O)NC2CCCNC2)cc(OC)c1OC (stereo not given)	0.123	2	0.49	0.203	2.37	-3.35	6.28	1.23	0.918	-1.95
C=CC[N+]1([C@H]2C[C@H]3[C@@H]4CC[C@H]5C[C@H](O)[C@@H](N6CCOCC6)C[C@]5(C)[C@H]4CC[C@]3(C)[C@H]2OC(C)=O)CCCC1	-0.303	-0.692	1.36	0.151	4.24	1.87	2.05	-0.149	0.535	1.02
Cc1cccc(C)c1NC(=O)C1CCCCN1C (stereo not given)	0.788	0.607	-0.12	0.0719	1.51	1.22	-1.45	-0.501	1.09	1.48
O=C1CCc2cc(OCCCCc3nnnn3C3CCCCC3)ccc2N1	3.36	2.01	4.29	2.35	7.05	2.3	4.38	3.38	3.43	1.12
CCN1CCN(c2cc(-c3ccc(F)cc3)c3c(n2)CCCCCC3)CC1	9.89	1.2	21.9	4.47	10.1	0.894	5	4.82	4.25	2.42
CC(=O)N[C@@H](CS)C(=O)O	-0.541	1.66	0.31	-0.364	-0.994	-2.9	1.29	0.64	0.65	0.374
COc1cc2ncnc(Nc3ccc(F)c(Cl)c3)c2cc1OCCCN1CCOCC1	3.09	-0.0268	1.03	-0.279	1.46	4.13	-1.23	-5.34	-6.03	0.759
CCOC(=O)C1=C[C@]2(CC)CCCN3CCc4c(n1c1ccccc41)[C@@H]32	-2.05	0.343	1.55	0.728	0.726	-1.58	34.5	1.95	0.167	3.3
CN1C(C(=O)Nc2ccccn2)=C(O)c2ccccc2S1(=O)=O	-1.78	1.01	-0.635	-1.57	0.433	-2.07	2.62	-1.29	0.752	-1.07
NC(=O)N1c2ccccc2CC(=O)c2ccccc21	-3.02	-1.81	-2.16	-3.17	-2.13	-4.21	-3.92	-3.93	-1.28	-0.579
CO[C@@]1(NC(=O)C(C(=O)O)c2ccc(O)cc2)C(=O)N2C(C(=O)O)=C(CSc3nnnn3C)CO[C@@H]21 (stereo not given in full)	-1.75	-0.992	-0.554	-0.636	-0.0428	0.31	-3.08	-1.1	0.787	-4.5
